In PubChem BioAssay (EPA / NIEHS):
The source made the active and inactive calls. The calls were made as follows: active = hit-call score of the fitted dose curve at least 0.9, where 1 is the maximum; inactive = score below 0.9.

Legend:
Details in all cases: mRNA level, 48 h; actives raise or lower the signal
[1] = read-out: growth arrest and DNA damage 45 (GADD45G), GADD45G (gene 10912); test: LTEA_HepaRG_GADD45G: Life Technologies and Expression Analysis (LTEA) Assay for growth arrest and DNA damage 45 (GADD45G) using HepaRG (AID 2283499)
Method in brief: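 HepaRG, 48 h exposure, top 100 uM, half-log 8-point series, 0.5% DMSO vehicle, duplicates. Readout: GADD45G transcript by qRT-PCR (Fluidigm array), housekeeping-normalised (ACTB/GAPDH/POLR2A). Bidirectional curve fit vs DMSO baseline.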

[2] = read-out: Glutamate-cysteine ligase regulatory (GCLM), GCLM (gene 2730); test: LTEA_HepaRG_GCLM: Life Technologies and Expression Analysis (LTEA) Assay for Glutamate-cysteine ligase regulatory (GCLM) using HepaRG (AID 2283500)
Method in brief: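 Endpoint is GCLM transcript level by qRT-PCR, normalized to three housekeeping genes, after 48 h chemical exposure of human HepaRG cells (0.5% DMSO vehicle, top 100 uM, half-log dilutions). Fitting was bidirectional relative to DMSO.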

[3] = read-out: Glutathione S-transferase M3 (GSTM3), GSTM3 (gene 2947); test: LTEA_HepaRG_GSTM3: Life Technologies and Expression Analysis (LTEA) Assay for Glutathione S-transferase M3 (GSTM3) using HepaRG (AID 2283501)
Method in brief: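 qRT-PCR read-out of GSTM3 transcript, normalized to three housekeeping genes, from human HepaRG cells after 48 h chemical exposure. Eight-point half-log series, top 100 uM, 0.5% DMSO vehicle; gain or loss fitted relative to DMSO baseline.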

[4] = read-out: Heat shock 70 kDa protein 1 (HSPA1A), gene 3303; test: LTEA_HepaRG_HSPA1A: Life Technologies and Expression Analysis (LTEA) Assay for Heat shock 70 kDa protein 1 (HSPA1A) using HepaRG (AID 2283502)
Method in brief: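 Cells were plated and cultured for 48 h, then switched to serum-free induction medium. Chemicals were added at eight half-log concentrations up to 100 uM for 48 h. RNA was then isolated and HSPA1A measured by qRT-PCR with bidirectional curve fitting against DMSO.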

[5] = read-out: 3-Hydroxy-3-Methylglutaryl-CoA Synthase 2 (HMGCS2), HMGCS2 (gene 3158); test: LTEA_HepaRG_HMGCS2: Life Technologies and Expression Analysis (LTEA) Assay for 3-Hydroxy-3-Methylglutaryl-CoA Synthase 2 (HMGCS2) using HepaRG (AID 2283504)
Method in brief: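 qRT-PCR read-out of HMGCS2 transcript, normalised to three housekeeping genes, in HepaRG cells after 48 h chemical exposure. Eight-point curves from 100 uM, half-log dilutions, 0.5% DMSO vehicle; gain or loss fitted relative to DMSO baseline.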

HGF (gene 3082) = test: LTEA_HepaRG_HGF: Life Technologies and Expression Analysis (LTEA) Assay for Hepatocyte Growth Facto (HGF) using HepaRG (AID 2283505)
Method in brief: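 HepaRG, 48 h dosing, 8-pt half-log series from 100 uM in 0.5% DMSO, duplicates. Readout: TaqMan qRT-PCR of HGF mRNA, housekeeping-normalized; bidirectional curve fit vs DMSO baseline.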

[6] = read-out: Insulin Like Growth Factor 1 (IGF1), IGF1 (gene 3479); test: LTEA_HepaRG_IGF1: Life Technologies and Expression Analysis (LTEA) Assay for Insulin Like Growth Factor 1 (IGF1) using HepaRG (AID 2283506)
Method in brief: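 Cells are thawed, plated and cultured 48 h, then exposed in duplicate to chemical (highest 100 uM, half-log steps, 0.5% DMSO) for another 48 h. Total RNA is analysed by Fluidigm qRT-PCR for IGF1 expression relative to vehicle.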

[7] = read-out: Intercellular Adhesion Molecule 1 (ICAM1), ICAM1 (gene 3383); test: LTEA_HepaRG_ICAM1: Life Technologies and Expression Analysis (LTEA) Assay for Intercellular Adhesion Molecule 1 (ICAM1) using HepaRG (AID 2283507)
Method in brief: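 HepaRG, 48 h exposure, 8-pt half-log series from 100 uM, 0.5% DMSO vehicle, duplicates. Readout: TaqMan qRT-PCR mRNA, housekeeping-normalized (ACTB/GAPDH/POLR2A). Bidirectional curve fit vs DMSO baseline.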

[8] = read-out: Insulin-like growth factor-binding protein 1 (IGFBP1), IGFBP1 (gene 3484); test: LTEA_HepaRG_IGFBP1: Life Technologies and Expression Analysis (LTEA) Assay for Insulin-like growth factor-binding protein 1 (IGFBP1) using HepaRG (AID 2283508)
Method in brief: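 qRT-PCR mRNA read-out (TaqMan, Fluidigm array), normalised to three housekeeping genes; HepaRG cells, 48 h exposure, 8-pt half-log series from 100 uM, 0.5% DMSO vehicle; bidirectional curve fit vs DMSO baseline.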

[9] = read-out: Interleukin 6 (IL6), IL6 (gene 3569); test: LTEA_HepaRG_IL6: Life Technologies and Expression Analysis (LTEA) Assay for Interleukin 6 (IL6) using HepaRG (AID 2283509)
Method in brief: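 qRT-PCR read-out of IL6 transcript, normalized to three housekeeping genes, after 48 h chemical exposure of HepaRG cells; 8-point half-log series, top 100 uM, 0.5% DMSO vehicle. Bidirectional curve fitting against DMSO baseline.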

[10] = read-out: Interleukin 6 Receptor (IL6R), IL6R (gene 3570); test: LTEA_HepaRG_IL6R: Life Technologies and Expression Analysis (LTEA) Assay for Interleukin 6 Receptor (IL6R) using HepaRG (AID 2283510);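 as to AC50: differentiated human HepaRG liver cells in serum-free induction medium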
Method in brief: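 Cells were thawed, plated and cultured 48 h, then medium was changed to serum-free induction medium. Chemicals were added in duplicate (100 uM top, half-log steps, 0.5% DMSO) for 48 h. Lysates were analyzed by qRT-PCR for IL6R expression.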

[11] = read-out: Potassium channel subfamily K member 1 (KCNK1), KCNK1 (gene 3775); test: LTEA_HepaRG_KCNK1: Life Technologies and Expression Analysis (LTEA) Assay for Potassium channel subfamily K member 1 (KCNK1) using HepaRG (AID 2283511)
Method in brief: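 HepaRG, 48 h exposure, 8-pt half-log series top 100 uM, 0.5% DMSO vehicle, duplicates. Readout: KCNK1 transcript by qRT-PCR (Fluidigm array), housekeeping-normalized; bidirectional curve fit relative to DMSO baseline.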

[12] = read-out: Keratin 19 (KRT19), KRT19 (gene 3880); test: LTEA_HepaRG_KRT19: Life Technologies and Expression Analysis (LTEA) Assay for Keratin 19 (KRT19) using HepaRG (AID 2283512)
Method in brief: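 HepaRG, 48 h chemical exposure, 8-pt half-log CRC from 100 uM, 0.5% DMSO vehicle, duplicates. Readout: TaqMan qRT-PCR of KRT19 mRNA, housekeeping-normalized (ACTB/GAPDH/POLR2A). Bidirectional fit vs DMSO baseline.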

[13] = read-out: JUN Transcription Factor, JUN (gene 3725); test: LTEA_HepaRG_JUN: Life Technologies and Expression Analysis (LTEA) Assay for JUN Transcription Factor using HepaRG (AID 2283513)
Method in brief: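 Read-out is JUN transcript level by TaqMan qRT-PCR, normalized to ACTB, GAPDH and POLR2A, after 48 h chemical treatment of HepaRG cells. Concentration-response spanned eight half-log points up to 100 uM in 0.5% DMSO.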

[14] = read-out: Lipase C (LIPC), LIPC (gene 3990); test: LTEA_HepaRG_LIPC: Life Technologies and Expression Analysis (LTEA) Assay for Lipase C (LIPC) using HepaRG (AID 2283514)
Method in brief: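 HepaRG, 48 h exposure, 8-pt half-log series from 100 uM in 0.5% DMSO, duplicates. Readout: LIPC mRNA by Fluidigm qRT-PCR, housekeeping-normalized (ACTB/GAPDH/POLR2A). Gain or loss fitted bidirectionally against DMSO baseline.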

[15] = read-out: Lipoprotein lipase (LPL), LPL (gene 4023); test: LTEA_HepaRG_LPL: Life Technologies and Expression Analysis (LTEA) Assay for Lipoprotein lipase (LPL) using HepaRG (AID 2283515)
Method in brief: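 HepaRG, 48 h exposure, 8-pt half-log dilutions from 100 uM, 0.5% DMSO vehicle, duplicates; qRT-PCR (Fluidigm array) of LPL mRNA vs housekeeping genes; bidirectional curve fit relative to DMSO baseline.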

[16] = read-out: MicroRNA 122 (MIR122), gene 406906; test: LTEA_HepaRG_MIR122: Life Technologies and Expression Analysis (LTEA) Assay for MicroRNA 122 (MIR122) using HepaRG (AID 2283516); also: the transcript read is the microRNA miR-122
Method in brief: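 Human liver HepaRG cultures receive test chemicals for 48 h at eight half-log concentrations from 100 uM. Expression is quantified by qRT-PCR with ACTB/GAPDH/POLR2A normalization and fitted bidirectionally against 0.5% DMSO.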

[17] = read-out: matrix metalloproteinase-10 (MMP10), MMP10 (gene 4319); test: LTEA_HepaRG_MMP10: Life Technologies and Expression Analysis (LTEA) Assay for matrix metalloproteinase-10 (MMP10) using HepaRG (AID 2283517)
Method in brief: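 Transcript levels come from Fluidigm qRT-PCR normalized to three housekeeping genes, with curves fitted bidirectionally against 0.5% DMSO. Human HepaRG cells were dosed for 48 hours at concentrations up to 100 uM.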

MYC, MYC (gene 4609) = test: LTEA_HepaRG_MYC: Life Technologies and Expression Analysis (LTEA) Assay for MYC using HepaRG (AID 2283518)
Method in brief: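 qRT-PCR read-out of MYC transcript (Fluidigm TaqMan, housekeeping-normalized) after 48 h chemical exposure of HepaRG cells; eight concentrations, top 100 uM, half-log steps. Bidirectional curve fitting against 0.5% DMSO vehicle baseline.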

Measured: AC50

CC(=O)C(C)=CC1C(C)=CCCC1(C)C (stereo unspecified)
inactive: all assays above

CCOc1ccc2c(c1)C(C)=CC(C)(C)N2
active: [5] 20 µM | [6] 12.7 µM | [8] 50 µM | [10] 76.9 µM | [15] 50 µM
inactive: all other assays above

CC=Cc1ccc(O)c(OC)c1
inactive: all assays above

CC(=O)Oc1ccccc1C(=O)O
inactive: all assays above
